Inconclusive results are not listed. A number with no mark means an inactive call. Calls of active or inactive are those of the source. Calls follow the shape of the dose curve; as a rule, active = well fitted cell-killing curve with a large enough effect in the repeat runs; inconclusive = weak or mixed curves, or effect the other way; inactive = flat fitted curve, though single readings scatter.
assay: cAMP Responsive Elements (CRE) small molecule agonists, cell-based qHTS assay: qHTS cell viability counter screen (AID 2060914); settings: CRE-bla HEK293T viability, CellTiter-Glo luminescence, 5 h; series mostly up to 92.4 µM; activity change, negative = cytotoxicity: at the top concentration;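 also: viability read after 3 h of compound exposure; nearly all actives have a fitted effect of over 50% in size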
Description: National Center for Advancing Translational Sciences [NCATS]
Division of Preclinical Innovation [DPI]
U.S. Environmental Protection Agency [EPA]
National Institutes of Environmental Health Sciences [NIEHS]
National Toxicology Program [NTP]
U.S. Food and Drug Administration [FDA]
CREB (cyclic-AMP Responsive Element Binding Protein) is a cellular transcription factor. It binds to certain DNA sequences called cAMP Responsive Elements (CRE) and regulates the transcription of the genes. […] This cell line can be used to find agonists/antagonists of the cyclic AMP signaling pathway. The activation of the report gene under culture conditions can be detected by fluorescence intensity. This cell line has been used to screen the Tox21 10K compound library to identify agonists that induce oxidative stress. The cytotoxicity of the Tox21 compound library against the CRE-bla cell line was tested in parallel by measuring the cell viability using CellTiter-Glo assay (Promega, Madison, WI) in the same wells.
Tox21 Assay Protocol Summary:
CRE-bla Hek 293T cells were suspended in assay medium (DMEM containing 10% dialyzed FBS, 0.1 mM NEAA, 1 mM sodium pyruvate and 25 mM HEPES) and dispensed at 2,000 cells/5 uL /well into 1536-well black wall/clear bottom plates using a Multidrop Combi (ThermoFisher Scientific, Waltham, MA) dispenser. After the assay plates were incubated at 37 C/5% CO2 for 18 hrs, 23 nL of compounds dissolved in DMSO, positive controls or DMSO only was transferred to the assay plate by a pintool workstation (Kalypsys, San Diego, CA). After the plates were incubated at 37 C/5% CO2 for 3 hrs, 1 uL of LiveBLAzer B/G FRET substrate (Invitrogen, Carlsbad, CA) was added to each well using Bioraptr Flying Reagent Dispenser (FRD, Aurora Discovery, San Diego, CA). The plates were incubated at room temperature for 2 h, then fluorescence intensities were measured using an Envision plate reader (PerkinElmer, Shelton, CT) at Excitation 405nm, Emission 460nm and 530nm. The % activity was determined from the ratio of 460nm/530nm. For cell viability readout that measures cytotoxicity, 4 uL /well of CellTiter-Glo reagent was added into the assay plates using Bioraptr FRD. After 30 min incubation at room temperature, the luminescence intensity in the assay plates was measured using a ViewLux (PerkinElmer, Shelton, CT) plate reader.
% is scaled to controls: 0 for no effect and ±100 for the full control effect; potency is read from the fitted curve at half-maximal effect.

| SMILES | activity change, negative = cytotoxicity | Potency |
| --- | --- | --- |
| S=C=Nc1cccc2ccccc12 | -6.59% |  |
| CCOP(=O)(SC(C)CC)N1CCSC1=O (stereo not given) | 11.3% |  |
| C=CC(=O)OCCN(C)C | -9.83% |  |
| O=C(NC(O)C(Cl)(Cl)Cl)NC(O)C(Cl)(Cl)Cl (stereo not given) | -2.19% [at 42.5 µM] |  |
| CC(CCc1ccccc1)NC(C)C(O)c1ccc(O)cc1 (stereo not given) | -8.42% [at 42.5 µM] |  |
| CNC(=O)CSP(=O)(OC)OC | 10.6% |  |
| CCC1(CC)C(=O)N=C(O)NC1=O | 0.397% |  |
| CN(C)C(=O)Oc1cc(OC(=O)N(C)C)cc(C(O)CNC(C)(C)C)c1 (stereo not given) | 5.01% [at 42.5 µM] |  |
| Clc1cc(C(Cl)(Cl)Cl)cnc1Cl | 4.15% |  |
| Nc1ncn[nH]1 |  | inactive |
| COC(=O)C(c1ccccc1)C1CCCCN1 (stereo not given) | -10.5% |  |
| CC(=NC#N)N(C)Cc1ccc(Cl)nc1 | -12% |  |
| Oc1ccc(C(c2ccc(O)cc2)(C(F)(F)F)C(F)(F)F)cc1 |  | inactive |
| CCCCCCCCCCCCCCCCCC(=O)O |  | inactive |
| Cc1ccc2c(c1N)C(=O)c1ccccc1C2=O |  | inactive |
| C=C(Cl)Cl | -11.7% |  |
| CCC(C)c1cc(C(C)(C)C)cc(-n2nc3ccccc3n2)c1O (stereo not given) | -6.96% [at 42.5 µM] |  |
| CCCCCCCCCc1ccc(O)cc1 |  | inactive |
| CCCCCCCCCCCC[N+](C)(C)CCOc1ccccc1 |  | 61.1 µM (active) |
| CC1C=[C-]C=C1.[C-]#[O+].[C-]#[O+].[C-]#[O+].[Mn] |  | inactive |

| SMILES | activity change, negative = cytotoxicity | Potency |
| --- | --- | --- |
| CCOc1cc(Oc2ccc(C(F)(F)F)cc2Cl)ccc1[N+](=O)[O-] | -15.3% |  |
| CN1CC[C@]23c4c5ccc(O)c4O[C@H]2[C@@H](O)C=C[C@H]3[C@H]1C5 | 1.45% |  |
| C=C(C)[C@@H]1CC=C(C=O)CC1 | 0.213% |  |
| O=C(CCl)c1ccc(Cl)cc1Cl |  | inactive |
| C1CCC(NC2CCCCC2)CC1 |  | inactive |
| COc1cc2c(cc1OC)[C@@]13CCN4CC5=CCO[C@H]6CC(=O)N2[C@H]1[C@H]6[C@H]5C[C@H]43 | -0.213% |  |
| O=C(N[C@H]1CN2CCC1CC2)c1cc2ccoc2cn1 | 17% |  |
| CCC1COC(Cn2cncn2)(c2ccc(Cl)cc2Cl)O1 (stereo not given) | -4.48% |  |
| N#CCNCC#N | 22.6% |  |
| Cl/C=C\C[N+]12CN3CN(CN(C3)C1)C2 | 0.173% |  |
| N#C/C(N)=C(/N)C#N | 0.87% |  |
| C=CC[C@]1(O)CC[C@H]2[C@@H]3CCC4=CC(=O)CCC4=C3C=C[C@@]21C | -11.1% [at 42.5 µM] |  |
| CCBr | -0.716% |  |
| Cc1ccccc1CO[C@@H]1C[C@@]2(C(C)C)CC[C@]1(C)O2 | -17% |  |
| Oc1cc(Cl)cc(Cl)c1 | -16.8% |  |
| CN1C(=O)CCS(=O)(=O)C1c1ccc(Cl)cc1 (stereo not given) |  | inactive |
| CNCC(O)c1ccc(O)cc1 (stereo not given) |  | inactive |
| O=[N+]([O-])c1ccccc1-c1ccccc1 | 8.41% |  |
| ClCOCCl | -9.93% |  |
| C[C@]12CCC(=O)C(O)=C1CC[C@@H]1[C@@H]2CC[C@]2(C)C(=O)CC[C@@H]12 |  | inactive |
